This is an account of results in PubChem BioAssay (NCATS).

Records with an inconclusive call do not appear. Values without a mark were called inactive. Calls of active or inactive are those of the source. Unless noted, the call rests on the fitted dose curve; in most records, active means well fitted curve in the direction sought with a large enough effect; inconclusive means small, poorly fitted or top-dose-only effect, or another doubt; inactive means no such curve, though single readings can be large; an effect the other way counts as inactive or inconclusive.

A short description of assay [1]: qHTS for Inhibitors of Plasmodium falciparum (DD2) proliferation (AID 504314). Further: potency means the concentration at half of the fitted maximal effect.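 On activity, negative = inhibition: parasite DNA measured by SYBR Green fluorescence after red cell lysis; plate controls were DMSO vehicle for no effect and artemisinin wells for full effect.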 The gist of the method: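 Erythrocytes infected with P. falciparum Dd2 (0.3% parasitemia, 2.5% hematocrit) exposed to compound 72 h at 37C, 5% CO2. Parasite DNA quantified by SYBR Green fluorescence after saponin/Triton lysis overnight; normalized to 0.29 uM artemisinin and DMSO.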
(Quantitative high-throughput screening tests each substance at several concentrations.)

A short description of assay [2]: qHTS for Inhibitors of Plasmodium falciparum (GB4) proliferation (AID 504315). Further: nearly all actives have a fitted effect of over 50% in size. Further: potency means the concentration at half of the fitted maximal effect. The gist of the method:
(§1)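 Erythrocytes infected with P. falciparum line (0.3% parasitemia, 2.5% hematocrit final) incubated with compounds 72 h at 37 °C, 5% CO2; SYBR Green lysis buffer added, fluorescence read next day. Normalized to 0.29 uM artemisinin and DMSO.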

Assay [3] can be described thus: qHTS for Inhibitors of Plasmodium falciparum (HB3) proliferation (AID 504318).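 Further: 0% = DMSO vehicle and -100% = artemisinin control; nearly all actives have a fitted effect of over 60% in size.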 The procedure, abridged: as §1
The target in assay [4] is Atrial natriuretic peptide receptor 1 (Homo sapiens) (UniProt P16066). The experiment in a line: Natriuretic polypeptide receptor (hNpr1) antagonism - Pilot CMLD screen (AID 1347052; calls by dose curve;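 further: HEK293 cells with hNpr1 stimulated by hNppA peptide at 0.1 nM; cGMP level read as GloSensor luciferase luminescence after agonist stimulation; series mostly up to about 9.2 µM; on the % scale 0 is the no-effect control and ±100 the full control effect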).
Sequence of Atrial natriuretic peptide receptor 1 (Homo sapiens) (P16066 whole entry, looked up): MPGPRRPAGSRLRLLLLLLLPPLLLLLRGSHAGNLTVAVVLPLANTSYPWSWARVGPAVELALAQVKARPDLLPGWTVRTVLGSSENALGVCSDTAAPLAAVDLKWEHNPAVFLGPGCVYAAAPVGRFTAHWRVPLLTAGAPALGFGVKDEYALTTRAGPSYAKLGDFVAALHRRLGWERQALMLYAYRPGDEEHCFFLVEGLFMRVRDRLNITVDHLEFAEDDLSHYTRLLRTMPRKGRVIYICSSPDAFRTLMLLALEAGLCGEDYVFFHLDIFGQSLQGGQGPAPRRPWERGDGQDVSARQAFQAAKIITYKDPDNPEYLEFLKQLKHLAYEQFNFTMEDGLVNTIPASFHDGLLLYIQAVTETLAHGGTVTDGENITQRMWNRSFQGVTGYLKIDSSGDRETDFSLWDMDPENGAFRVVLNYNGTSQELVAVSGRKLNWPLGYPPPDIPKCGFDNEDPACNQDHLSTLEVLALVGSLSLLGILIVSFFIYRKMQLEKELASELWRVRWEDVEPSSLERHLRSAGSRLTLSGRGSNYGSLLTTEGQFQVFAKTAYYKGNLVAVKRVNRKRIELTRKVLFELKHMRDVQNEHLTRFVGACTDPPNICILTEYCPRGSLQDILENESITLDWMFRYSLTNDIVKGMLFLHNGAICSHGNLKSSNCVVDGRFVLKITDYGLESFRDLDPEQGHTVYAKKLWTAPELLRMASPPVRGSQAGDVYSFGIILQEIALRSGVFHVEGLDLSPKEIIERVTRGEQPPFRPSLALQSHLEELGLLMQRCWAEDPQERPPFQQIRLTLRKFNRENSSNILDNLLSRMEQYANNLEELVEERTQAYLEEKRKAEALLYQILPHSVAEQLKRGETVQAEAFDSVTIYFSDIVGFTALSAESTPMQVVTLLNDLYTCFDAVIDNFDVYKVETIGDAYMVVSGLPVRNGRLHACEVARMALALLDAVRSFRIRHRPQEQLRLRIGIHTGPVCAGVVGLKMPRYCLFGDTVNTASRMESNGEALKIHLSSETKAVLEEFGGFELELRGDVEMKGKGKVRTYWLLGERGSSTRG
Assay [5] is described as follows: qHTS for Inhibitors of Plasmodium falciparum (7G8) proliferation (AID 504316).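 Further: series mostly up to about 6.7 µM; 0% = DMSO vehicle and -100% = 0.29 µM artemisinin full kill; nearly all actives have a fitted effect of over 65% in size.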 The procedure, abridged:
as §1

A short description of assay [6]: qHTS for Inhibitors of Plasmodium falciparum (CP250) proliferation (AID 504320).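 Further: plate controls were DMSO vehicle for no effect and 0.29 µM artemisinin control for full effect.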 The gist of the method: as §1

As to `CC(CCN1CCCCc2nc(C)c(C)cc21)=NO[C@H](C)c1cn([C@@H]2COC[C@@H]2O)nn1`, the Potency entry in assay [1], in assay [2], in assay [3] and in assay [4] was “inactive” each time.

With `CC(=O)OC[C@H]1O[C@H](C#CCCCc2ccccc2)C=C[C@H]1OC(C)=O`, the Potency entry in assay [1], in assay [2], in assay [5], in assay [6] and in assay [4] was “inactive” throughout.

In the case of `COc1cc(O)c(C(=O)C=Cc2ccc3c(c2)OCO3)c(OC)c1`, the Potency result in assay [1], in assay [2], in assay [5], in assay [6] and in assay [4] was “inactive” in each case.

For `CC(CCC(=O)OC[C@H]1O[C@H](C#Cc2ccccc2)C=C[C@H]1Oc1ccc(C)cc1)=NO[C@@H](C)CN1CCCCc2nc(C)c(C)cc21`, the Potency entry in assay [1], in assay [2], in assay [3], in assay [6] and in assay [4] was “inactive” each time.

For the compound `COC(=O)N[C@H](C(C(=O)OC)=C(C)NCc1ccccc1)c1ccc(Cl)cc1`, the Potency entry in assay [1], in assay [2], in assay [3], in assay [6] and in assay [4] was “inactive” in each case.

For `CC#CCN1C(=O)NC(c2ccccc2)C(C#N)=C1C` (stereo not drawn), the Potency entry in assay [1], in assay [2], in assay [3], in assay [6] and in assay [4] was “inactive” throughout.

Regarding `COC(=O)N[C@@H](c1cccc(F)c1)[C@]1(C(=O)OC)CCCC1=O`, the Potency result in assay [1], in assay [2], in assay [3], in assay [6] and in assay [4] was “inactive” each time.

Consider `COC(=O)N1[C@H]2CC[C@@]3(C)C=C(C)O[C@]1(C)C3c1ccccc12`, for which the Potency entry in assay [1], in assay [2], in assay [3], in assay [6] and in assay [4] was “inactive” throughout.

Regarding `COC(=O)CC=C[C@@H](C)[C@H](NC(=O)OC)c1ccccc1Br`, the Potency entry in assay [1], in assay [2], in assay [3], in assay [6] and in assay [4] was “inactive” each time.

`C=C(C)CCCN1C=C(C(C)=O)C(c2ccccc2)NC1=O` (stereo not drawn): the Potency result in assay [1], in assay [2], in assay [3], in assay [6] and in assay [4] was “inactive” throughout.

As for `CCN1C(=NCCc2ccccn2)NC(c2cccc(C(F)(F)F)c2)C(C(=O)OC)=C1C` (stereo not drawn), the values for the Potency in assay [1] and in assay [2] were 533 nM (active) and 301 nM (active), respectively. The Potency result in assay [3] and in assay [4] was “inactive” each time.

Take `CCCCCCCC1=Cc2ccc(F)cc2C(C(C(C)=O)C(=O)OC)N1C(=O)OC` (stereo not drawn): the Potency entry in assay [1], in assay [2], in assay [3], in assay [6] and in assay [4] was “inactive” each time.

In the case of `COC(=O)CCC(=O)OC1(C)C(=O)C=C2C=C(C3CC3)N(Cc3ccco3)C=C2C1=O` (stereo not drawn), in assay [1], the activity, negative = inhibition was 0.997% [at 1.12 µM]. Also, the Potency entry in assay [2], in assay [3] and in assay [4] was “inactive” throughout.

Regarding `COC(=O)[C@@]1(C=C[C@@H](C)[C@H](OC)c2ccccc2Br)[C@@H]2OCCC[C@@H]21`, the Potency result in assay [1], in assay [2], in assay [3], in assay [6] and in assay [4] was “inactive” throughout.

`C=CC[C@@H]1C=CC(ON=C(C)CCC(=O)OC[C@H]2O[C@H](C#Cc3ccccc3)C=C[C@H]2Oc2ccc(C)cc2)[C@H](CO)O1` (stereo partly drawn): the Potency entry in assay [1], in assay [2], in assay [3] and in assay [4] was “inactive” each time.

For `C=CC[C@@]1(C(=O)OC)C=C[C@@H](C)[C@H](c2ccccc2Br)N1C(=O)C(F)(F)F`, the Potency result in assay [1], in assay [2], in assay [3], in assay [6] and in assay [4] was “inactive” in each case.

As for `COC(=O)[C@H](Cc1ccccc1)NC(=O)O[C@@H]1C(=O)c2cc(OC)ccc2O[C@H]1c1ccc(OC)c(Br)c1`, the Potency result in assay [1], in assay [2], in assay [3], in assay [6] and in assay [4] was “inactive” each time.

`CC(=O)[C@H]1[C@H](CCc2ccccc2)NC(=O)N(Cc2ccccc2)[C@@H]1C`: the Potency entry in assay [1], in assay [2], in assay [3] and in assay [4] was “inactive” in each case.

Regarding `O=C1[C@H]2[C@@H]3[C@@H](O)[C@H](O)CC(=NOCc4ccccc4)[C@H]3CC[C@H]2C(=O)N1C1CCCCC1`, the Potency result in assay [1], in assay [2], in assay [3], in assay [6] and in assay [4] was “inactive” throughout.

Take `Cc1ccc(C(O)C2=CCCC2=O)cc1` (stereo not drawn): the Potency entry in assay [1], in assay [2], in assay [3], in assay [6] and in assay [4] was “inactive” in each case.

Take `CCOC(=O)C(c1ccc(OC)c(OC)c1)C1c2ccccc2C=C(C)N1C(=O)OC` (stereo not drawn): the activity, negative = inhibition in assay [1] was -0.0023% [at 1.12 µM]. Also, the Potency result in assay [2], in assay [3], in assay [6] and in assay [4] was “inactive” throughout.

In the case of `O=C(NN=C1C[C@@H](O)[C@H](O)[C@H]2[C@@H]3C(=O)N(Cc4ccc5c(c4)OCO5)C(=O)[C@@H]3CC[C@H]12)OCc1ccccc1`, the Potency result in assay [1], in assay [2], in assay [3] and in assay [4] was “inactive” in each case.

On to `COC(=O)C(C(C)=O)C1c2ccccc2C=C(C)N1C(=O)OC` (stereo not drawn), for which, in assay [1], the activity, negative = inhibition was -3.36% [at 1.12 µM]. Moreover, the Potency result in assay [2], in assay [3], in assay [6] and in assay [4] was “inactive” in each case.

Turning to `COC(=O)CC=C[C@@H](C)[C@@H](C=NO[C@H](C)c1cn([C@@H]2COC[C@@H]2O)nn1)N[S+](=O)([O-])c1ccc(C)cc1`, the Potency result in assay [1], in assay [2], in assay [3], in assay [6] and in assay [4] was “inactive” in each case.

For `CCOC(=O)NN=Cc1ccccc1-c1cc(OC)ccc1OC`, the Potency entry in assay [1], in assay [2], in assay [3], in assay [6] and in assay [4] was “inactive” in each case.

In the case of `C=CC[C@@H]1C=C[C@@H](ON=C2[C@H]3CCn4c(=O)n(-c5ccccc5)c(=O)n4[C@@H]3[C@H](O)[C@@H]3O[C@H]23)[C@@H](CO)O1`, the Potency result in assay [1], in assay [2], in assay [3], in assay [6] and in assay [4] was “inactive” in each case.

On to `CCCNC(=O)OC[C@H]1O[C@H](CCON=C2[C@H]3CCn4c(=O)n(-c5ccccc5)c(=O)n4[C@@H]3[C@H](O)[C@@H]3O[C@H]23)C=C[C@H]1Oc1ccc(OC)cc1`, for which the Potency entry in assay [1], in assay [2], in assay [3], in assay [6] and in assay [4] was “inactive” in each case.

For the compound `N#CCCCS(=O)(=O)c1nnnn1-c1ccccc1`, the Potency entry in assay [1], in assay [2], in assay [3] and in assay [4] was “inactive” in each case.
